Bioassay records (PubChem BioAssay)
HP1b binding inh: HTS for Inhibitors of HP1-beta Chromodomain Interactions with Methylated Histone Tails. AlphaScreen HP1-beta / biotin-H3K9me3 peptide binding. Potency, µM (titrated, usually from 114 µM), for inactives: at the highest dose activity change, negative = inhibition, most hits filed as inhibitors. 0.56% of 390,000 active. AID 540317, 2011; note: nearly all actives have a fitted effect of over 70% in size
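Compound inhibition of the preformed complex between 50 nM HP1-beta and 50 nM biotinylated H3K9me3 peptide was read by AlphaScreen. Buffer was PBS pH 7.4 with 0.01% Tween-20. Incubations ran 30 min at room temperature, with 10 ug/mL donor/acceptor beads.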
JMJD2A Tudor: qHTS Assay for Inhibitors of JMJD2A-Tudor Domain | Lysine-specific demethylase 4A (Homo sapiens), O75164 | AlphaScreen JMJD2A-Tudor / H3K4me3 peptide binding | Potency, µM (doses to about 114 µM), without a hit: at the top dose activity change, negative = inhibition, most hits filed as inhibitors | 4.4% of 390,000 active | AID 504339, 2011; note: % is set by controls: 0 for no effect and ±100 for the full control effect; nearly all actives have a fitted effect of over 50% in size
G9a inh: qHTS Assay for Inhibitors of Histone Lysine Methyltransferase G9a. G9a H3K9 monomethylation, AlphaScreen, 2 h. 8.8% of 350,000 active. Potency, µM (titrated, usually from 102 µM), inactives show at the top dose activity, negative = inhibition, hits mostly inhibitors; note: % is set by controls: 0 for no effect and ±100 for the full control effect; nearly all actives have a fitted effect of over 75% in size
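Chemiluminescent proximity detection of H3K9 monomethylation, read after 10 min bead incubation in the dark. Reaction: 20 nM G9a, 500 nM biotin-H3K9 peptide, 20 uM SAM cofactor, 2 h, room temperature, following 15 min enzyme-compound preincubation.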
BAZ2B block: qHTS Assay for Inhibitors of BAZ2B. Bromodomain adjacent to zinc finger domain protein 2B (Homo sapiens), Q9UIF8. AID 504333, 2011. AlphaScreen BAZ2B-H3K14Ac peptide displacement. Potency, µM (highest dose often 114 µM), inactives show at the highest dose activity change, negative = inhibition, most hits filed as inhibitors. 4.4% of 360,000 active; note: % is set by controls: 0 for no effect and ±100 for the full control effect; nearly all actives have a fitted effect of over 60% in size
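Compounds, titrated to a top concentration of 110 uM, were incubated 30 min at room temperature with preformed BAZ2B/acetyl-K14 H3 peptide complex (50 nM each). Proximity signal was measured by AlphaScreen after 20 min with beads.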
L3MBTL1 block: qHTS Assay for the Inhibitors of L3MBTL1; AlphaScreen L3MBTL1–H3K9me1 peptide binding; 0.66% of 230,000 active; Potency, µM (series often up to 57.1 µM), without a hit: at the top dose activity, negative = inhibition, usual class: inhibitors; note: % is set by controls: 0 for no effect and ±100 for the full control effect; nearly all actives have a fitted effect of over 60% in size
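L3MBTL1 50 nM + b-AHA-H3(1-15)K9me1 75 nM, 30 min RT; compound added, 30 min RT; streptavidin donor/Ni-chelate acceptor beads 10 ug/mL each final, 30 min RT dark; AlphaScreen read.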
Active calls of the source: *; ! = not active in a repeat; [ ] = another dose, or the depositor's remark. Most compounds without a hit are left out; they make up all but 11% or so of the library. Calls come from the whole dose curve; as a rule, active = well fitted inhibition curve with a large enough effect; inconclusive = small, poorly fitted or top-dose-only effect; inactive = no such curve, though single readings can be large or run the other way. Potency is the fitted concentration of half-maximal effect.

Screening S=C(NCc1ccco1)Nc1ccccn1 returned HP1b binding inh 33.7%, JMJD2A Tudor -27.7%, G9a inh inconclusive, BAZ2B block inconclusive and L3MBTL1 block -3.2%[11.4 µM].
Oc1ccc(-c2nc(-c3ccc(F)cc3)c(-c3ccncc3)[nH]2)cc1 was read as HP1b binding inh 9.8%, JMJD2A Tudor inconclusive, G9a inh 12.6µM*!, BAZ2B block inconclusive and L3MBTL1 block -14.2%.
`Cc1ccc(-c2cc(C(=O)N3CCN(C(=O)c4ccco4)CC3)[nH]n2)c(C)c1` gave HP1b binding inh 44.7%, JMJD2A Tudor 5.4%, G9a inh 9.9% and BAZ2B block -19.1%.
`Cc1cc(OC(=O)c2ccc(Cl)cc2Cl)c([N+](=O)[O-])c(=O)[nH]1` gave HP1b binding inh 61.3%, JMJD2A Tudor -26.2%, G9a inh 79.4µM*, BAZ2B block -28.4% and L3MBTL1 block 16.0%.
CC(NC(=O)c1ccc(OC2CCN(Cc3ccccn3)CC2)cc1)c1nccs1 (configuration not stated) was read as HP1b binding inh 28.0%, JMJD2A Tudor -20.6%, G9a inh 31.0% and BAZ2B block inconclusive.
Screening CC(=O)Nc1ccc(C=NNc2ccc([N+](=O)[O-])cc2S(=O)(=O)Nc2ccccc2C(=O)O)cc1 returned HP1b binding inh 12.4%, JMJD2A Tudor inconclusive and L3MBTL1 block -0.4%.
For CCC(=O)N1CCc2cc(S(=O)(=O)NCCC(=O)NCc3ccc(C)cc3)ccc21 the results were HP1b binding inh 21.4%, JMJD2A Tudor -10.7% and G9a inh 8.1%[59 µM].
Screening Cc1sc2ncnc(NCC(c3ccco3)N(C)C)c2c1C (configuration not stated) returned HP1b binding inh inconclusive, JMJD2A Tudor 1.58µM*, G9a inh 5.3%[59 µM], BAZ2B block 7.1% and L3MBTL1 block 35.9%.
`COc1ccc(N2CCN(C(=O)c3nn(-c4ccc(C)cc4)c(=O)n(C)c3=O)CC2)cc1` gave HP1b binding inh -19.6%[57 µM], JMJD2A Tudor -34.8%, G9a inh -35.2%[59 µM] and BAZ2B block -31.3%.
Screening CCOC(=O)/C=C1\SCC(=O)N1CC(=O)NC(C)c1ccccc1 (configuration not stated) returned HP1b binding inh 36.4%, JMJD2A Tudor -4.1%, G9a inh 20.2%[59 µM], BAZ2B block -0.1% and L3MBTL1 block 6.2%.
Screening CS(=O)(=O)N1CCN(Cc2ccc(C(F)(F)F)cc2)CC1 returned HP1b binding inh inconclusive, JMJD2A Tudor 1.58µM*, G9a inh 3.16µM* and BAZ2B block inconclusive.
COc1cc(CNn2cn[nH]c2=S)cc(Br)c1OCc1ccccc1F was read as HP1b binding inh 20.7%, JMJD2A Tudor inconclusive, G9a inh 10µM*, BAZ2B block inconclusive and L3MBTL1 block 1.9%[11.4 µM].
Nc1cc2c(cc1C(=O)c1ccc(Cl)cc1)OCCO2 was read as HP1b binding inh -56.3%, JMJD2A Tudor 50.1µM*, G9a inh 44.7µM* and BAZ2B block 35.5µM*.
COc1ccc(NC(=O)Cn2nnc3sc4c(c3c2=O)CCCC4)cc1 was read as HP1b binding inh 7.7%, JMJD2A Tudor -19.9%, G9a inh -38.4%[59 µM] and BAZ2B block -12.0%.
`COc1cc(CN2CCCC(C(=O)c3ccc4c5c(cccc35)CC4)C2)cc(OC)c1O` (configuration not stated) gave HP1b binding inh -19.9%, JMJD2A Tudor inconclusive, G9a inh 31.6µM*, BAZ2B block 39.8µM* and L3MBTL1 block -13.0%.
`CCN(CC(=O)Nc1ccc(OC)cc1)CC(=O)Nc1ccc2c(c1)OCO2` gave HP1b binding inh 32.3%, JMJD2A Tudor -10.4%, G9a inh inconclusive, BAZ2B block 6.6% and L3MBTL1 block -1.8%.
`Cc1ccn2c(Nc3ccccc3C)c(-c3ccccn3)nc2c1` gave HP1b binding inh inconclusive, JMJD2A Tudor 44.7µM*!, G9a inh inconclusive and BAZ2B block 22.4µM*.
`COc1ccc(NC2CCCN(C(=O)COc3ccc(C)cc3)C2)cc1` (configuration not stated) gave HP1b binding inh -28.2%, JMJD2A Tudor inconclusive, G9a inh 15.8µM* and BAZ2B block inconclusive.
CC(NC(=O)C(=O)N1CCCCC1)C(c1cccs1)N1CCN(c2ccccc2)CC1 (configuration not stated) was read as HP1b binding inh 22.6%, JMJD2A Tudor -28.6%, G9a inh inconclusive and BAZ2B block -37.4%.
`O=C(Nc1cccc(S(=O)(=O)N2CCCCCC2)c1)c1ccc2ccccc2n1` gave HP1b binding inh 26.2%, JMJD2A Tudor -16.1%, G9a inh inconclusive, BAZ2B block -1.0% and L3MBTL1 block -1.7%.
`Cc1ccc(S(=O)(=O)N/N=C\c2ccc([N+](=O)[O-])o2)cc1` gave HP1b binding inh 4.5%, JMJD2A Tudor -24.5%, G9a inh 3.55µM*, BAZ2B block -4.6% and L3MBTL1 block 0.1%.
`CCOC(=O)c1c(C)[nH]c(C)c1C(=O)COC(=O)c1ccc(Cl)c(S(=O)(=O)NCc2ccccc2)c1` gave HP1b binding inh -36.3%, JMJD2A Tudor 56.2µM*, G9a inh inconclusive and BAZ2B block inconclusive.
C(=N\N1CCN(c2ccccn2)CC1)/c1cccc2ccccc12 was read as HP1b binding inh inconclusive, JMJD2A Tudor 39.8µM*, G9a inh 39.8µM*, BAZ2B block 35.5µM* and L3MBTL1 block -27.8%.
For COC(=O)c1sc2nc3c(cc2c1N)COC(C)(C)C3 the results were HP1b binding inh 41.9%, JMJD2A Tudor 13.7%, G9a inh 50.1µM* and BAZ2B block -3.0%.
Screening CCOc1ccc(CCNC(=O)COC(=O)c2nc(Cl)ccc2Cl)cc1OCC returned HP1b binding inh -10.3%, JMJD2A Tudor -13.7%, G9a inh -10.4%[0.501 µM], BAZ2B block -3.8% and L3MBTL1 block -3.9%.
For CC(C)(C)C(=O)OCOP(=O)(COCCn1cnc2c(N)ncnc21)OCOC(=O)C(C)(C)C the results were G9a inh 6.31µM*.
For O=C(NCCc1ccccc1)c1ccc2c(c1)CCN2S(=O)(=O)c1ccccc1 the results were HP1b binding inh 41.9%, JMJD2A Tudor -2.5%, G9a inh -4.7%[59 µM] and BAZ2B block -0.4%.
